In PubChem BioAssay (NCATS):
Results filed as inconclusive are left out. The source made the active and inactive calls. The call rests on the fitted dose curve; in most records, active means well fitted curve in the direction sought with a large enough effect in the signal ratio, with a control signal flat (not every such curve was filed as active); inconclusive means small, poorly fitted or top-dose-only effect, or effect the other way, or a change in a side signal; inactive means no such curve, though single readings can be large or run the other way; the % refers to the signal ratio.

What follows are molecules tested against Androgen receptor (Homo sapiens) (UniProt P10275) (assay: qHTS assay for small molecule antagonists of androgen receptor signaling (AID 588516)). Conditions: AR-UAS-bla HEK293, beta-lactamase ratio, antagonist mode, 16 h; series mostly up to 76.8 µM.
Sequence of Androgen receptor (Homo sapiens) (P10275 whole entry, looked up): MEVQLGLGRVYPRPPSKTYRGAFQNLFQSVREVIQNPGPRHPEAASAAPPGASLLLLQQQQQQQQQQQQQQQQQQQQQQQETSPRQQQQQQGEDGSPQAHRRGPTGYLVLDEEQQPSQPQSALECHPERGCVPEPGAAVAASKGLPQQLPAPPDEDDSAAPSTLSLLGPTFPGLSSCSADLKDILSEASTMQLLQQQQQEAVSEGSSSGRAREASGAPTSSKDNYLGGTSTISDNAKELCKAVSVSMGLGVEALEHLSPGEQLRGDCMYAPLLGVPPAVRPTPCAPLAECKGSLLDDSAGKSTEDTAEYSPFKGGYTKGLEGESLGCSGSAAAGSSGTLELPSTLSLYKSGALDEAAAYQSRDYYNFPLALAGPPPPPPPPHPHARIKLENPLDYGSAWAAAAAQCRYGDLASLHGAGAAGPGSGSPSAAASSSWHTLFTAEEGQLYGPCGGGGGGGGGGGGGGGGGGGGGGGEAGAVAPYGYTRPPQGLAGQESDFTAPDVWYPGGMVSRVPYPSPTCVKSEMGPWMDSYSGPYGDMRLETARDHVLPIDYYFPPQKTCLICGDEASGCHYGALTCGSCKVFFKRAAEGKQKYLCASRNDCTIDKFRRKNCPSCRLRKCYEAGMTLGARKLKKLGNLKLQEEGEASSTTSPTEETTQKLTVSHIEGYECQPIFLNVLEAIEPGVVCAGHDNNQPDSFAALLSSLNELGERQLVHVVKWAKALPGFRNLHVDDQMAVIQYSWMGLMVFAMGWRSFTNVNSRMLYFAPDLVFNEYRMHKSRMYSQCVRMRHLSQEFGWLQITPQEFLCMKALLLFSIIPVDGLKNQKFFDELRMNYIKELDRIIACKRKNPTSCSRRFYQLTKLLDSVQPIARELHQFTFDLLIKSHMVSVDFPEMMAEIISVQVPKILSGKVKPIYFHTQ
Text: NIH Chemical Genomics Center [NCGC] U.S. Environmental Protection Agency [EPA] National Institutes of Environmental Health Sciences [NIEHS] National Toxicology Program [NTP] NCGC Assay Overview Androgen receptor (AR), located at chromosome Xq11-12, is an important member of nuclear hormone receptors. AR signaling plays a critical role in AR-dependent prostate cancer and other androgen related diseases. Considerable attention has been given in the past decades to the possibility of some of environmental chemicals which may contribute the endocrine disruption. Therefore, it is important to understand the effect of environmental chemicals in AR signaling pathway.
NCGC Assay Protocol Summary Using a beta-lactamase reporter-gene under control of the AR response element, a cell-based assay [GeneBLAzer AR-UAS-bla-GripTite assay developed by Invitrogen] was used to measure AR ligands signaling. AR-UAS-bla-GripTite HEK 293 cells were used with assay medium containing 10% dialyzed FBS, 0.1 mM NEAA and 1 mM sodium pyruvate. The assay was performed in clear bottom black Greiner 1536-well plates. Library compounds were measured for their ability to inhibit the reporter gene activity. Compounds were screened in a titration series in 1536-well format. The fluorescence intensity (405 nm excitation, 460/530 nm emission) was measured using an EnVision plate reader. Data was normalized relative to R1881 (10nM, 100%), and DMSO only wells (basal, 0%). Concentration-response titration points for each compound were fitted to the Hill equation yielding concentrations of half-maximal inhibition (IC50) and maximal response (efficacy) values. qHTS protocol for AR beta-lactamase assay in antagonist mode [Step] [Parameter] [Value] [Description] 1. Reagent; 5 uL; 2000 cells/well 2. Incubation; 37 C for 5 hrs 3. Compounds; 23 nL; 0.59 nM to 92 uM 4. Controls (Cyp Ac, AR antagonist); 23 nL, dose response, 1:3 dilutions with duplicates 5. Agonist (Stimulator); 1uL; R1881 at 10nM (final) concentration 6. Incubation; 37 C for 16 hrs 7. Detection reagent; 1 uL of CCF4-dye 8. Incubation; RT for 2 hrs 9. Detection; Fluorescence; Envision plate reader

Structure (SMILES)	outcome
NN(c1ccccc1)c1ccccc1	inactive
CCOC(=O)C1=NN(c2ccc(Cl)cc2Cl)C(C)(C(=O)OCC)C1 (stereo not given)	inactive
O=C(O)C1(C(=O)Nc2ccc(Cl)cc2Cl)CC1	inactive
CCCCOC(=O)c1ccccc1	inactive
CNc1nc(=O)n(C2CCC(O)CC2)c(=O)n1C (stereo not given)	inactive
CCCCCCCCCCCCCC(=O)OC	inactive
CC(C)(C)C(O)/C(=C\c1ccc(Cl)cc1)n1cncn1 (stereo not given)	inactive
CCCCCCCC[Si](Cl)(Cl)Cl	inactive
Cn1c(=O)[nH]c(=O)n(C2CCC(O)CC2)c1=O (stereo not given)	inactive
C[Si]1(C)O[Si](C)(C)O[Si](C)(C)O1	inactive
C=Cc1ccc(P(c2ccccc2)c2ccccc2)cc1	inactive
C[Si](Cl)(Cl)c1ccccc1	inactive
Cc1ccc(C(=O)c2ccccc2)cc1	inactive
CCCCCCCCCCCCCCC(=O)OC	inactive
CCCCCCCOC(=O)c1ccccc1C(=O)OCCCCCCC	inactive
N[C@@H]1[C@@H](O)[C@H](O)[C@@H](CO)O[C@H]1O	inactive
C[Si](Cl)(Cl)[Si](C)(Cl)Cl	inactive
COC(=O)c1cccc(C)c1S(=O)(=O)NC(=O)Nc1nc(OCC(F)(F)F)nc(N(C)C)n1	inactive
CCSC(=O)N(CC(C)C)CC(C)C	inactive
CCCCC(CC)COC(=O)/C=C\C(=O)OCC(CC)CCCC (stereo not given)	inactive

Structure (SMILES)	outcome
CC1(C)C(=O)N(Br)C(=O)N1Br	inactive
COC(=O)c1c(Cl)nn(C)c1S(=O)(=O)NC(=O)Nc1nc(OC)cc(OC)n1	inactive
O=c1[nH]c(=O)c2[nH]cnc2[nH]1	inactive
CC1(C)CC(NCCCCCCNC2CC(C)(C)NC(C)(C)C2)CC(C)(C)N1	inactive
Cn1c(=O)[nH]c(=O)n(C2CCCCC2)c1=O	inactive
C=C(C)C(=O)OCCCCCCCCCCCCCCCC	inactive
OCCC(F)(F)C(F)(F)C(F)(F)C(F)(F)C(F)(F)C(F)(F)C(F)(F)C(F)(F)F	inactive
Cl[Si](Cl)(Cl)c1ccccc1	inactive
O=C1CCCC/C=C/CCCCCCCCCO1	inactive
CCCCC(CC)C(=O)OCCOCCOCCOC(=O)C(CC)CCCC (stereo not given)	inactive
Nc1ccc(N)c2c1C(=O)c1c(N)ccc(N)c1C2=O	inactive
CCc1cccc(C)c1N(C(=O)CS(=O)(=O)O)[C@@H](C)COC	inactive
CCCCCCCCCCCCCCCCCC(N)=O	inactive
CCCCCCCC/C=C\CCCCCCCCCCCCC	inactive
FC(F)(F)c1ccc(Cl)c(Cl)c1	inactive
CCCCCCCCCc1ccccc1	inactive
C[Si](C)(Cl)[Si](C)(C)Cl	inactive
CC(Cl)(Cl)C(=O)OCCOc1cc(Cl)c(Cl)cc1Cl	inactive
OCc1cccc(Oc2ccccc2)c1	inactive
CC(C)Cc1c(C(=O)O)c(C(F)F)nc(C(F)(F)F)c1C1=NCCS1	inactive
